# Out of some 69,000 compounds screened, about 8,600 (12%) showed an effect of 50% or more. For the sample, strong results were picked, then their nearest neighbours and some compounds at random.
# Test system: Plasmodium berghei
# Experiment: Screen against P. berghei liver stage (PbLuc), transformed with Luciferase, at 10uM
# Assay type: functional, HepG2
# Settings: tested at 10 uM
row,SMILES,INHIBITION [%]
1,CCN(CC1CCOC1)C(=O)c1cc(OC)c2c(c1)OCCO2 (centres undefined),30.9
2,CCN(CC1CCOC1)C(=O)Cn1nnn(-c2cccs2)c1=O (centres undefined),12.8
3,Cc1noc([C@H]2C[C@H]3OCC[C@H]3N(Cc3cccs3)C2)n1,43.9
4,CN(C)Cc1ccnc(C2CCCN2Cc2cccc(F)c2F)n1 (centres undefined),15.9
5,CCCc1n[nH]c(C2CN(C(=O)Cn3ccccc3=O)CCO2)n1 (centres undefined),48.4
6,O=C(COCC1CCCO1)N(Cc1cccnc1)c1ccc(F)cc1 (centres undefined),53.3
7,CC1(C)CC(N(Cc2ccccc2)Cc2c[nH]cn2)CC(C)(C)N1,13.2
8,OCc1cn([C@@H]2c3ccccc3C3(CCNCC3)[C@H]2O)nn1,-76.9
9,CCN1CCN(c2ccc(CNC(=O)c3ccc(Cl)o3)cn2)CC1,57.2
10,CCN1C(=O)CCC12CCCN(Cc1nccs1)C2 (centres undefined),46.2
11,C[C@H](C(=O)N1Cc2ccccc2CC2(CCCN2C)C1)c1ccccc1 (some centres undefined),51.6
12,CC(C)N(CCNc1nc(C2CCCC2)nc2c1cnn2C)C(C)C,81.1
13,CCn1c2c(ccc1=O)CC(NCc1cnn(C)c1)CC2 (centres undefined),12.2
14,COc1ccccc1-n1nc(C(C)C)nc1Cc1nnc(N)s1,17.6
15,c1csc(CN2C[C@H](OCC3CC3)[C@H]3COC[C@H]32)n1,12.6
16,Cc1cc(=O)n2nc(Oc3ccc(Cl)c(C)c3)sc2n1,16.3
17,O=C1CCNc2ncc(-c3ccc(Cl)cc3)cc2CN1C1CC1,7.85
18,CCCN1CCC(c2nc3ccc(-c4cccc(F)c4)cn3n2)CC1,47.5
19,Nc1nc2c(c(N3CCCC(CN4CCCC4=O)C3)n1)CCNCC2 (centres undefined),48.5
20,Cc1cccc(CN2CCc3nnc(CN4CCCC4=O)n3CC2)n1,35.7
21,NC(=O)CN1CCC(c2noc3cc(F)ccc23)CC1,18.7
22,Cc1nc(C)n(CC2CN(Cc3ccccc3C#N)CCO2)n1 (centres undefined),5.9
23,COc1ccc(C2SCC(=O)N2c2ncc(C)s2)cc1 (centres undefined),24.7
24,Cc1ccc(S(=O)(=O)NCc2cccc(C(=O)N3CCCC3)c2)cc1F,-51.5
25,Cc1csc(CN2CC[C@H]3C[C@H](c4nnc(C)[nH]4)O[C@@H]3C2)n1,23.5
26,CS(=O)(=O)NC1CCN(C(=O)NCc2ccccn2)CC1,-27.9

row,SMILES,INHIBITION [%]
1,c1cn(Cc2ccc(N3CCCN(C4CCCC4)CC3)nc2)cn1,13.5
2,Cc1nn(C)c2c(NCCn3cccn3)ncnc12,-37.2
3,COc1ccccc1NC(=O)Cc1c(C)nc2c(c1C)c(=O)[nH]n2C,-16.5
4,Cc1cccc(CN2CCCC3(Cc4ccccc4CNC3=O)C2)n1 (centres undefined),9.32
5,Cc1cc(NCc2cn(C)nc2-c2cccnc2)n(C)n1,-17.1
6,CCOC(=O)N1CCN(C(=O)c2sc(-c3ccncc3)nc2C)CC1,24
7,COC[C@]1(O)CCN(C(=O)c2ccc(CN(C)C)o2)CC1(C)C,76.5
8,O=C(Cc1ccccn1)N1CCC2(CC1)[C@H](O)C[C@@H]2O,39
9,Nc1cc2c(nn1)CCN(C(=O)CCC1CCCCC1)C2,62.6
10,Cc1ccc(OCC(=O)NS(=O)(=O)c2cccnc2)cc1C,1.48
11,Cn1cc(C2CCCN2C(=O)c2cnc(-c3ccccn3)s2)cn1 (centres undefined),-59.7
12,CC(C)c1sc(Br)nc1C(=O)NCc1ccncc1,45.3
13,CCc1nc(C)sc1CN1CC[C@@](O)(C2CCOCC2)[C@H](C)C1,-10.9
14,O=C1[C@@H]2C[C@H](O)CCN2C(=O)CN1CCSc1ccccn1,-19.41
15,Cc1ccc2c(c1)CN(C(=O)c1ccncc1)C(CN(C)C)CO2 (centres undefined),-23.8
16,Cc1[nH]ncc1C(C)NCc1cccnc1 (centres undefined),14.3
17,O=C(CCc1ccsc1)NCc1ccnc(OC2CCOCC2)c1,-8.91
18,CC(CC#N)N(C)Cc1ccccc1Cl (centres undefined),38.5
19,CC(=O)N1CCC(C)(c2cc[nH]n2)CC1,35
20,CC(=O)N(Cc1ncc(C)o1)C1CCN(Cc2cccnc2)C1 (centres undefined),31.9
21,CCc1csc(CNC2CCN(Cc3ccccc3)C2)n1 (centres undefined),64
22,Cn1ccc(C(=O)N2CCC(Cc3ccc4ncccc4c3)CC2)n1,28.1
23,CC(=O)Nc1ccc(C(=O)NCCCn2cccc2)cc1,18.7
24,CNC(=O)[C@@H]1C[C@@H](N)CN1C1CCN(c2ccccc2F)CC1,61
25,O=C1N[C@H]2OCCC[C@H]2[C@H](c2ccc(C(=O)O)cc2)N1,-1.25
26,C[C@@H]1CN(C(=O)c2cc(Cn3cnc4ccccc43)on2)C[C@H](C)O1,30.5

row,SMILES,INHIBITION [%]
1,Cc1cnn(CC2CCCN2C(=O)CCc2c(C)noc2Cl)c1 (centres undefined),0
2,c1cnc2[nH]nc(C3CCN(Cc4ccsc4)CC3)c2c1,22
3,Cc1cc(=O)[nH]cc1C(=O)N1Cc2ccccc2N(C)CC1C (centres undefined),52.6
4,CN(C)S(=O)(=O)c1csc(C(=O)N2CCC(C(N)=O)CC2)c1,60.1
5,CSCCc1c(-c2ccccc2)ncn1CC(C)(C)N1CCOCC1,69.3
6,CC(C)S(=O)(=O)NCc1cccnc1Oc1ccc(F)cc1F,56.3
7,CC(c1nc(C2CC2)no1)N1CCN(Cc2ccccc2)CC1 (centres undefined),27.4
8,CN(C)C(=O)CN1CCOCC2(C1)CN(c1ncc(F)cn1)CCO2 (centres undefined),10.6
9,Cc1noc(CCCC(=O)NC(C)c2ccccn2)n1 (centres undefined),13.9
10,Cc1nnc(CN2CCOC(c3ccc(Cl)c(Cl)c3)C2)o1 (centres undefined),15.9
11,Cn1nc(C(=O)N2CCOCC2)c2c1CN(CC1CCC1)C2,53
12,COc1nccc(N2CC[C@@H](N3CCCCCC3)[C@H](O)C2)c1C#N,42.1
13,Cc1noc(-c2ccc(N(C)Cc3ccncc3C)nc2)n1,-3.58
14,COc1ncccc1CNC(=O)C1CC(=O)N(C)C1 (centres undefined),10.6
15,O=S(=O)(NCc1cccnc1OC1CCCC1)N1CCOCC1,16.3
16,NC(=O)COc1ccc(CNCc2ccc(F)cc2F)cc1,6.8
17,Cc1ncccc1-c1cc2cccnc2n1CCCNC(=O)C(C)(C)C,27.6
18,CCN1CCC(CC(=O)NCc2cc(C)nn2C)CC1,-6.59
19,CN(CC(N)=O)C(=O)C1Cc2cc(Cl)ccc2O1 (centres undefined),-5.64
20,CCn1c(CC2CCN(C(=O)C3CCOC3)CC2)nn(C)c1=O (centres undefined),56.1
21,CCOCc1ncn2c1CN(C(=O)Nc1ccc(CC)cc1)CC2,-9.26
22,CC(O)CN1CCN(CCOCC(F)(F)F)CC1 (centres undefined),-21.2
23,CC[C@@H]1N(Cc2ccc(C)o2)CCC[C@]12CCC(=O)N2CCOC,29.3
24,COCC(=O)N1CCCN(Cc2cc(O)c3ccccc3n2)CC1,32.1
25,CNc1cccc(C2CCN(C(=O)c3cccnc3)CC2)n1,-9.27
26,CCn1cnnc1CCNCc1c[nH]nc1-c1ccc(F)cc1,-5.94

row,SMILES,INHIBITION [%]
1,Cc1cc(C)n(CC2CN(c3ncnc4[nH]ccc34)CCO2)n1 (centres undefined),-21.7
2,CCc1nc(C2CCCN2Cc2ccno2)no1 (centres undefined),19.6
3,COCCN1CCC2(C1)c1ccccc1S(=O)(=O)N2Cc1ccccc1 (centres undefined),15.3
4,Cc1sc2nc(CCN)nc(N(C)CCCC3CCCO3)c2c1C (centres undefined),43.2
5,COc1cc(N2CCC3(CC2)CC(N2CCOCC2)C3)ncn1,0.112
6,Cc1cc(-c2cnc(NCc3ccc4c(c3)OCO4)nc2C(C)C)on1,90.5
7,CCc1n[nH]c(C2CN(C(=O)CCCn3cccn3)CCO2)n1 (centres undefined),56.1
8,COc1ccc(F)c(-c2ncccc2C(=O)N2C[C@@H]3CC[C@H]2C3)c1,39
9,COCCN(Cc1cccc(C#N)c1)Cc1nc(C)no1,41.2
10,COCCC(=O)Nc1nccn1Cc1ccc(Br)cc1,23.9
11,COc1ccc(-c2csc(N)c2C#N)cc1OC,1.58
12,CC(NC(=O)NCc1cccnc1N(C)C)c1cccs1 (centres undefined),37.9
13,Cc1cc(NC(=O)N2CCN(C)CC2C)n(C)n1 (centres undefined),40.5
14,CC(C)(C)c1cn2c(n1)C(CNCc1ccccn1)CCC2 (centres undefined),56.5
15,Fc1ccc(-c2nc(CN3CCCCC3Cn3cncn3)co2)cc1 (centres undefined),-0.113
16,Cc1cnc2cc(C3CCN(C(=O)c4ccncc4)CC3)[nH]c2n1,38.8
17,CCC(=O)N1CCC(c2nc3c(c(NC)n2)CN(C)CC3)C1 (centres undefined),-22.6
18,Cn1cc(C2CCCN2CCC(=O)N2CCc3sccc3C2)cn1 (centres undefined),19.2
19,CCOCCC1(CNC(=O)c2ccncc2)CCC1,-37.7
20,Cc1cccc(OC2CCN(Cc3ncc[nH]3)CC2)c1,53.2
21,CC(C)c1cc(NCc2csc(N(C)C)n2)nc(N)n1,87
22,CN(C)[C@@H]1CCN(C(=O)Cc2ccc(F)cc2)[C@H]1Cc1ccncc1,15.9
23,Cc1nnc(C(C)N2CCc3[nH]c4ccc(Cl)cc4c3C2)o1 (centres undefined),61.3
24,O=C(NCC1CC1)c1nnc2ccc(Cl)cc2n1,5.21
25,COc1cc(N2C[C@H]3CC[C@@H](C2)N(CC2CCC2)C3=O)ncn1,2.15
26,COCC(=O)N1CCCC(c2noc3nc(C)cc(C(F)(F)F)c23)C1 (centres undefined),24.4
